Records with an inconclusive call do not appear. Entries that show only a call come without a potency. Unmarked numbers belong to inactive results. Activity calls are given as the source filed them. Calls follow the shape of the dose curve; as a rule, active = well fitted curve in the direction sought with a large enough effect; inconclusive = small, poorly fitted or top-dose-only effect, or another doubt; inactive = no such curve, though single readings can be large; an effect the other way counts as inactive or inconclusive.
Legend:
[1] = biological target: Rap guanine nucleotide exchange factor 3 (Homo sapiens) (UniProt O95398); test: Confirmatory qHTS for antagonist of cAMP-regulated guanine nucleotide exchange factor 3 (EPAC1) (AID 1645880); conditions: EPAC1 Rap1B-BODIPY-GDP exchange, fluorescence; activity, negative = inhibition: at 115 µM (top of the series); also: nearly all actives have a fitted effect of over 55% in size; also: potency is read from the fitted curve at half-maximal effect
In short: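 Nucleotide exchange uses 100 nM EPAC1, 250 nM RAP1B-BODIPY-GDP and 50 uM GDP, with compounds in a concentration-titration series. After 5 min at room temperature, fluorescence (480 nm ex/540 nm em) is read every 5 min for 30 min. Data are normalized to control ATA and DMSO.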

[2] = biological target: Rap guanine nucleotide exchange factor 3 (Homo sapiens) (UniProt O95398); test: Confirmatory qHTS for agonist of cAMP-regulated guanine nucleotide exchange factor 3 (EPAC1) (AID 1645881);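 also: EPAC1 catalysed release of BODIPY-GDP from Rap1B seen as fluorescence loss; nearly all actives have a fitted effect of over 75% in size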
[3] = biological target: Rap guanine nucleotide exchange factor 4 (Homo sapiens) (UniProt Q8WZA2); test: Confirmatory qHTS for agonist of cAMP-regulated guanine nucleotide exchange factor 4 (EPAC2) (AID 1645884);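 also: nucleotide exchange releases bodipy-GDP from Rap1 and this lowers its fluorescence; nearly all actives have a fitted effect of over 65% in size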
[4] = biological target: Rap guanine nucleotide exchange factor 3 (Homo sapiens) (UniProt O95398); test: Counterscreen qHTS for antagonist of cAMP-regulated guanine nucleotide exchange factor 3 (EPAC1) (AID 1645888);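 also: fluorescence loss as bound BODIPY-GDP is released from Rap1B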
In short: (§1)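 Rap1B-BODIPY-GDP 250 nM + GDP 50 uM; cpds 7-pt, final 9.74 nM–152 uM (activator mode) or from 7.32 nM upwards (inhibitor mode); RT; FI 480/540 nm at 5 and 30 min, then ± cAMP, reread.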

[5] = biological target: Rap guanine nucleotide exchange factor 3 (Homo sapiens) (UniProt O95398); test: Counterscreen qHTS for agonist of cAMP-regulated guanine nucleotide exchange factor 3 (EPAC1) (AID 1645889); also: nearly all actives have a fitted effect of over 40% in size
In short: as §1

Rap guanine nucleotide exchange factor 4 (Homo sapiens), sequence (Q8WZA2 whole entry, looked up): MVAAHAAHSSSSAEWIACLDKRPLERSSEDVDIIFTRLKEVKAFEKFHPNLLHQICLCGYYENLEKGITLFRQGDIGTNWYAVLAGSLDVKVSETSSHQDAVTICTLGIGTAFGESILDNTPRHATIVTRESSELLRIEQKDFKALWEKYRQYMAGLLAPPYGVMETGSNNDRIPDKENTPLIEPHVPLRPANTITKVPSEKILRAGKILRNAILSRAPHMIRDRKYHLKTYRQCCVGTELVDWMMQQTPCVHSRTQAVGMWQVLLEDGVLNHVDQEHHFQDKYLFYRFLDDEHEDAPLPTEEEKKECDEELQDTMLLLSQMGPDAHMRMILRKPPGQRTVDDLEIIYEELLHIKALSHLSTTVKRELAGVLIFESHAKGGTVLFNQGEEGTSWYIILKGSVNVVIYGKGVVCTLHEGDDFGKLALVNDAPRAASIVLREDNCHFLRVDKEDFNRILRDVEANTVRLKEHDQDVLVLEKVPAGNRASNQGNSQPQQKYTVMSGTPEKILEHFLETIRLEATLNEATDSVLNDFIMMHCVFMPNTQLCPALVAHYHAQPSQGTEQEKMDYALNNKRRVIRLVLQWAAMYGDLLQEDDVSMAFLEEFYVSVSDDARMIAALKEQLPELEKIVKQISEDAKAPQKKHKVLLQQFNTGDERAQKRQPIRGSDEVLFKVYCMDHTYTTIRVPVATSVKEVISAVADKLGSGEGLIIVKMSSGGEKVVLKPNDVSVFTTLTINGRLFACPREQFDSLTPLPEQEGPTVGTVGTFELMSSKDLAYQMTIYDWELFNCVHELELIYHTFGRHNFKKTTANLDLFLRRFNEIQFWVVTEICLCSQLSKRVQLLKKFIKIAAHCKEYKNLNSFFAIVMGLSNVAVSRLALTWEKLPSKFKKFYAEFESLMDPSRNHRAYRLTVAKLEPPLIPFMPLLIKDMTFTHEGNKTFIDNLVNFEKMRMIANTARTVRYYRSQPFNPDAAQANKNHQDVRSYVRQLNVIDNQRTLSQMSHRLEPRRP
Rap guanine nucleotide exchange factor 3 (Homo sapiens), sequence (O95398 whole entry, looked up): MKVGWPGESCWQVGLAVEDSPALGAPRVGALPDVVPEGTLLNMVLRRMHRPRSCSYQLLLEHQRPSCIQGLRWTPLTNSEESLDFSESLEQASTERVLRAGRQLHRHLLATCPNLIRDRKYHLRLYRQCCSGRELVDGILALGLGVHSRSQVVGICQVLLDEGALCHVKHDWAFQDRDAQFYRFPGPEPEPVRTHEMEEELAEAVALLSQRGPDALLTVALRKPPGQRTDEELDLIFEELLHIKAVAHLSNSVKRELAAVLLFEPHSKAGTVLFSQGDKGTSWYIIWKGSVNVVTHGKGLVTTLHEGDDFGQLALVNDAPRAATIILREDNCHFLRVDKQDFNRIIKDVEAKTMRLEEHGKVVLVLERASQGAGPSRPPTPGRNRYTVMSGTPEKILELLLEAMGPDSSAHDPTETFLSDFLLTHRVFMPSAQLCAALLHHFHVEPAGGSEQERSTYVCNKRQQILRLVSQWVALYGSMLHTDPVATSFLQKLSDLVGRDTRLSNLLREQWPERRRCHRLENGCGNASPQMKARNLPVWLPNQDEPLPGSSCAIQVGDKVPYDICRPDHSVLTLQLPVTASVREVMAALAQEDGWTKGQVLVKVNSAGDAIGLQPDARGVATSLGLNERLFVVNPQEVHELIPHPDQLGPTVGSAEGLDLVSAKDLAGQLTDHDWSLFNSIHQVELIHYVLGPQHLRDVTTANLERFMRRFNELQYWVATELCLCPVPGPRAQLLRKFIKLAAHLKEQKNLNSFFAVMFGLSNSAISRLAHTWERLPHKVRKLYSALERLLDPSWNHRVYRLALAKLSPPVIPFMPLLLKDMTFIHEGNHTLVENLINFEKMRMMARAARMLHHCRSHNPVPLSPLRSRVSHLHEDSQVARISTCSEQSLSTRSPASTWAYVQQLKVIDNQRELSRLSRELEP

Structure (SMILES): CC1(C(=O)NS(=O)(=O)c2cccc(Cl)c2)CCN1C(=O)C1(c2ccc(Cl)cc2)CCC1 (stereo not given)
- Potency [1]: 11.2 µM (active)
- Potency [2]: inactive
- activation [3]: 6.65% [at 17.1 µM, percent relative to cAMP agonist control]
- activity change, negative = inhibition [4]: -18.6% [at 30.8 µM]
- activation [5]: 5.49% [at 30.8 µM]

Structure (SMILES): Cc1ccc(S(=O)(=O)N2[C@@H](c3ccc(F)cc3)C(C(=O)O)=CC[C@H]2c2ccc(C(C)C)cc2)cc1
- Potency [1]: 75.7 µM (active)
- Potency [2]: inactive
- Potency [3]: inactive
- Potency [4]: inactive
- Potency [5]: inactive

Structure (SMILES): CCC(C)(C)C1CCc2c(sc(NC(=O)c3ccccc3C(=O)O)c2C#N)C1 (stereo not given)
- Potency [1]: 75.7 µM (active)
- Potency [2]: inactive
- Potency [3]: inactive
- Potency [4]: inactive
- Potency [5]: inactive

Structure (SMILES): Cc1noc(C)c1C(=O)N(CC(C)C)c1nc2ccccc2s1
- Potency [1]: inactive
- Potency [2]: inactive
- Potency [3]: inactive
- Potency [4]: inactive
- Potency [5]: inactive

Structure (SMILES): O=C(c1ccccc1)c1cccc2ccccc12
- Potency [1]: inactive
- Potency [2]: inactive
- activation [3]: 6.02% [at 17.1 µM, percent relative to cAMP agonist control]
- activity change, negative = inhibition [4]: -2.88% [at 30.8 µM]
- activation [5]: 19% [at 30.8 µM]

Structure (SMILES): Cc1cc(S(=O)(=O)N2CCN(CC(=O)N(C)Cc3ccccc3)CC2)ccc1Br
- Potency [1]: inactive
- Potency [2]: inactive
- Potency [3]: inactive
- Potency [4]: inactive
- Potency [5]: inactive

Structure (SMILES): COc1ccccc1C1CCN(c2ccc(CO)cc2[N+](=O)[O-])CC1
- Potency [1]: inactive
- Potency [2]: inactive
- Potency [3]: inactive
- Potency [4]: inactive
- Potency [5]: inactive

Structure (SMILES): Cc1nnc(SCCn2c(N3CCC(Cc4ccccc4)CC3)nc3c2c(=O)[nH]c(=O)n3C)s1
- Potency [1]: inactive
- Potency [2]: inactive
- Potency [3]: inactive
- Potency [4]: inactive
- Potency [5]: inactive

Structure (SMILES): Cc1ccc(/C=C2\S/C(=N/S(=O)(=O)c3cccs3)NC2=O)cc1
- Potency [1]: 67.5 µM (active)
- Potency [2]: inactive
- Potency [3]: inactive
- Potency [4]: inactive
- Potency [5]: inactive

Structure (SMILES): Cc1cc(C)n(Cc2ccc(C(=O)N/N=C/c3ccc(-c4ccc([N+](=O)[O-])cc4)o3)o2)n1
- Potency [1]: 47.8 µM (active)
- Potency [2]: inactive
- Potency [3]: inactive
- Potency [4]: inactive
- Potency [5]: inactive

Structure (SMILES): Cc1ccc(Cc2c(-c3cccc(Cl)c3)nc3ccc(Br)cn23)cc1
- Potency [1]: 75.7 µM (active)
- Potency [2]: inactive
- Potency [3]: inactive
- Potency [4]: inactive
- Potency [5]: inactive

Structure (SMILES): CCOc1ccccc1OCC(=O)Nc1cc(S(=O)(=O)N2CCCCC2)ccc1N1CCN(CC)CC1
- Potency [1]: inactive
- Potency [2]: inactive
- Potency [3]: inactive
- Potency [4]: inactive
- Potency [5]: inactive

Structure (SMILES): O=C1C(=Cc2ccccc2Cl)CCc2ccccc21
- Potency [1]: inactive
- Potency [2]: inactive
- Potency [3]: inactive
- Potency [4]: inactive
- Potency [5]: inactive

Structure (SMILES): CC(=O)CCc1oc2ccccc2c1-c1ccccc1
- Potency [1]: inactive
- Potency [2]: inactive
- activation [3]: 6.69% [at 17.1 µM, percent relative to cAMP agonist control]
- activity change, negative = inhibition [4]: -10.9% [at 30.8 µM]
- activation [5]: -0.404% [at 30.8 µM]

Structure (SMILES): COc1ccc(-c2csc(NC(=O)c3ccc(C(C)(C)C)cc3)c2C(=O)O)cc1
- Potency [1]: 37.9 µM (active)
- Potency [2]: inactive
- Potency [3]: inactive
- Potency [4]: inactive
- Potency [5]: inactive

Structure (SMILES): CC(=O)c1cc(C#N)c(N(C)Cc2ccccc2)nc1C
- Potency [1]: inactive
- Potency [2]: inactive
- activation [3]: 0.456% [at 17.1 µM, percent relative to cAMP agonist control]
- activity change, negative = inhibition [4]: -7.5% [at 30.8 µM]
- activation [5]: 0.131% [at 30.8 µM]

Structure (SMILES): CS(=O)(=O)c1ccc2c(c1)SC1=NC(=O)/C(=C/c3ccco3)C(=N)N12
- Potency [1]: 12 µM (active)
- Potency [2]: inactive
- Potency [3]: inactive
- Potency [4]: inactive
- Potency [5]: inactive

Structure (SMILES): CC(=O)NC(c1ccccc1)c1nc(-c2cccs2)cs1 (stereo not given)
- Potency [1]: inactive
- Potency [2]: inactive
- Potency [3]: inactive
- Potency [4]: inactive
- Potency [5]: inactive

Structure (SMILES): COc1ccc(C2=CC(=O)OC3(CCCCC3)O2)cc1
- Potency [1]: inactive
- Potency [2]: inactive
- activation [3]: 5.5% [at 17.1 µM, percent relative to cAMP agonist control]
- activity change, negative = inhibition [4]: -23.4% [at 30.8 µM]
- activation [5]: 7.07% [at 30.8 µM]

Structure (SMILES): COc1cc(C(=O)c2ccccc2)c([N+](=O)[O-])cc1OC
- Potency [1]: inactive
- Potency [2]: inactive
- Potency [3]: inactive
- Potency [4]: inactive
- Potency [5]: inactive

Structure (SMILES): COc1ccc(S(=O)(=O)Nc2cccc(C)c2C)c2cccnc12
- Potency [1]: inactive
- Potency [2]: inactive
- Potency [3]: inactive
- Potency [4]: inactive
- Potency [5]: inactive

Structure (SMILES): COc1ccc(OC)c(NC2c3ccccc3C(=O)N2c2cccnc2)c1 (stereo not given)
- Potency [1]: inactive
- Potency [2]: inactive
- Potency [3]: inactive
- Potency [4]: inactive
- Potency [5]: inactive

Structure (SMILES): CSCCC(NS(=O)(=O)c1ccc2c(c1)oc(=O)n2C)C(=O)NC1CCCCC1 (stereo not given)
- Potency [1]: inactive
- Potency [2]: inactive
- Potency [3]: inactive
- Potency [4]: inactive
- Potency [5]: inactive

Structure (SMILES): O=C(c1ccccc1)c1cccc(C(=O)c2ccccc2)c1
- Potency [1]: inactive
- Potency [2]: inactive
- Potency [3]: inactive
- Potency [4]: inactive
- Potency [5]: inactive
